From PubChem BioAssay AID588778 (Southern Research Institute, 2011) come the findings set out here.

The nature of the assay: Vibrio cholerae motility inhibitors, OD read-out (AID 588778). As to conditions: stronger effect = higher value.
The mark [1] stands for this setting: measured here: bacterial viability at 10 ug/mL.

Out of some 10,000 compounds screened, fewer than 10 were called active. How the calls were made is not given here. These entries were drawn from the full list.

Take `O=C(Nc1cnccn1)c1cccs1`: the inhibition is 20.3% (inactive) (concentration not given here) and 10.6% under setting [1].
The corresponding values for `CCOC(=O)N1CCN(C(=O)c2ccc(C#CC3(O)CCCCC3)cc2)CC1` are -17.2% (inactive) and -5.67%.
The corresponding values for `CC(C)N=C(NS(=O)(=O)c1ccccc1)c1ccccc1` are -3.11% (inactive) and -1.85%.
The corresponding values for `Cc1nc(NC(=O)c2c(F)c(F)c(F)c(F)c2F)ccc1I` are 13% (inactive) and 0.675%.
For the molecule `COc1ccc2[nH]cc(CCNS(=O)(=O)Cc3ccccc3)c2c1`, the inhibition (concentration not given here) is 8.63% (inactive) and the inhibition under setting [1] is 0.04%.
The corresponding values for `O=C(NC(=S)NCc1ccccc1)C1CC1` are 12.4% (inactive) and 5.74%.
In the case of `CC(NC(=O)c1ccco1)c1ccc(I)cc1` (configuration not stated), the inhibition by setting is: (concentration not given here) 15.8% (inactive); under setting [1], 23.3%.
The corresponding values for `CSc1cccc(NC(=O)Cn2c(C)c(C=O)c3ccccc32)c1` are 20.7% (inactive) and 5.17%.
The corresponding values for `CC(C)(C)OC(=O)NNC(=O)Nc1ccccc1C(F)(F)F` are 15.3% (inactive) and 31.8%.
For `O=C(O)c1ccc(NC(=O)c2ccc(Cl)cc2)c(NC(=O)c2ccc(Cl)cc2)c1` the same measures were -7.79% (inactive) and -2.21%.
In the case of `N#Cc1cc2c(nc1SCC1(O)CCCc3ccccc31)CCCC2` (configuration not stated), the inhibition is, setting by setting: (concentration not given here) 8.28% (inactive); under setting [1], -3.11%.
Consider `COc1ccc(-c2csc3ncnc(Oc4cccc5cccnc45)c23)cc1`, for which the inhibition (concentration not given here) is -32.6% (inactive) and the inhibition under setting [1] is -9.37%.
For `COc1cccc2cc(C(=O)Nc3scc(-c4ccc(F)cc4)c3C(=O)OC(C)C)c(=O)oc12` the same measures were -22.6% (inactive) and -8.21%.
The corresponding values for `O=[N+]([O-])c1cccc(CN2CCC(N3CCCC3)CC2)c1` are -18.4% (inactive) and -10.2%.
For `NC(=O)C1(N2CCCCC2)CCN(C(=O)CSc2nc3ccccc3o2)CC1` the same measures were 4.33% (inactive) and -1.26%.
For the molecule `CCN(CC#CCCOC(C)=O)c1ccccc1`, the inhibition runs as follows: (concentration not given here) -9.42% (inactive); under setting [1], -8.17%.
The corresponding values for `O=C(NC(=S)Nc1ccc(Cl)cc1C(F)(F)F)c1ccccc1I` are -7.41% (inactive) and -8.11%.
Consider `COc1cc(C=O)ccc1OC(=O)c1nsc(Cl)c1Cl`, for which the inhibition is, setting by setting: (concentration not given here) 2.31% (inactive); under setting [1], 2.66%.
The corresponding values for `O=C(NCCSc1ccc(Cl)cc1)Nc1ccccc1` are 52.1% (inactive) and 14.4%.
The corresponding values for `Cc1ccc(F)c(NC(=O)CN2C(=O)CSc3ccccc32)c1` are 16.3% (inactive) and 13.8%.
For `CCCCCOc1ccc(NC(=O)C(=O)NCCN2CCOCC2)cc1` the same measures were -4.07% (inactive) and -7.64%.
As to `COc1ccc(C(=O)N(Cc2ccc(C)o2)C2CCS(=O)(=O)C2)cc1Cl` (configuration not stated), the inhibition is 1.9% (inactive) (concentration not given here) and 1.08% under setting [1].
With `Cc1nnc(SCC(=O)Nc2ccc(Cl)cn2)s1`, the inhibition runs as follows: (concentration not given here) -2.25% (inactive); under setting [1], -0.63%.
Take `Cc1ccc(S(=O)(=O)Nc2ccc(C(=O)Nc3nccs3)cc2)cc1`: the inhibition was 4.81% (inactive) (concentration not given here) and -2.49% under setting [1].
The corresponding values for `Cn1cnnc1SCC(=O)Nc1ccccn1` are 9.88% (inactive) and 31.7%.
The corresponding values for `Clc1ccc(Cc2nc(-c3cccnc3)no2)cc1` are 5.04% (inactive) and 0.075%.
The corresponding values for `CCOc1cc2c(cc1OCC)C(c1ccc(OC)c(OC)c1)N(c1ccc(C(=O)O)cc1)C(=O)C2` (configuration not stated) are -8.01% (inactive) and -1.54%.
As to `COc1ccc(Br)cc1CNCc1cccs1`, the inhibition reads like this: (concentration not given here) 84.4% (inactive); under setting [1], 24.4%.
The corresponding values for `C=CCn1c2ccccc2c2nnc(SCC(=O)Nc3cc(C)on3)nc21` are -1.67% (inactive) and -8.05%.
Take `CC1=C(C(=O)Nc2nc3ccccc3s2)C(c2ccc(F)cc2)C2=C(CCCC2=O)N1` (configuration not stated): the inhibition reads like this: (concentration not given here) -5.34% (inactive); under setting [1], 0.795%.
For `CC(C)(NO)C(=O)c1ccc(Cl)cc1` the same measures were 1.66% (inactive) and -5.03%.
For `CC12CCC(C(=O)NCc3ccccc3Cl)(CC1=O)C2(C)C` (configuration not stated) the same measures were 7.42% (inactive) and -6.53%.
For `Cc1cc(NC(=O)COc2cc(C)c(Cl)c(C)c2)no1` the same measures were 3.92% (inactive) and -7.52%.
In the case of `CCOc1ccc2ccccc2c1C(=O)NCc1cccs1`, the inhibition reads like this: (concentration not given here) 17.9% (inactive); under setting [1], 2.9%.
The corresponding values for `O=C(CC1(c2ccc(Cl)cc2)C(=O)c2ccccc2C1=O)N1CCCCC1` are 16% (inactive) and -0.9%.
The corresponding values for `Cc1occc1C(=O)Nc1cc(=O)n(C)c(=O)n1C` are 3.62% (inactive) and -1.31%.
For `Cc1c(C(=O)c2ccccc2)c(=O)n(C)c(=O)n1C` the same measures were -8.62% (inactive) and 1.24%.
`COc1ccc(OC)c(NC(=O)Cn2c(C)ccc2C)c1`: the inhibition (concentration not given here) was 5.31% (inactive) and the inhibition under setting [1] is 2.44%.
The corresponding values for `CC12CCC(C(=O)Nc3ccc(SC(F)F)cc3)(CC1=O)C2(C)C` (configuration not stated) are 7.67% (inactive) and 34.3%.
For `S=C(NCc1ccc(Cl)cc1)N1CCC2(CC1)OCCO2` the same measures were -10.1% (inactive) and -3.96%.
Take `OCCNC(=S)NC1CCCCC1`: the inhibition (concentration not given here) was -10.2% (inactive) and the inhibition under setting [1] is -4.3%.
For `OCCNC/C=C/c1c(F)c(F)c(F)c(F)c1F` the same measures were 8.12% (inactive) and 1.91%.
For `O=C(c1ccc(Sc2nnc(Cc3ccccc3)n2-c2ccccc2)c([N+](=O)[O-])c1)N1CCCC1`, the inhibition (concentration not given here) was -6.85% (inactive) and the inhibition under setting [1] came to 7.99%.
Take `COc1ccc(NC(=S)Nc2ccccc2OC(F)F)cc1OC`: the inhibition is, setting by setting: (concentration not given here) -38% (inactive); under setting [1], -5%.
For `Cc1ccc(OCc2nnc(SCC(=O)N3CCc4ccccc43)n2N)cc1C` the same measures were -18.2% (inactive) and -12.3%.
The corresponding values for `C=C1C2(C(=O)Nc3nc4ccc(Br)cc4s3)CCC(C2)C1(C)C` (configuration not stated) are -2.38% (inactive) and -1.19%.
The corresponding values for `Cc1cc(Cl)c(OCCOCCn2cnc3ccccc3c2=O)c(Br)c1` are 4.18% (inactive) and -5.62%.
Take `Cc1c(N2C(=O)C3C4C=CC(C5CC45)C3C2=O)c(=O)n(-c2ccccc2)n1C` (configuration not stated): the inhibition reads like this: (concentration not given here) -7.28% (inactive); under setting [1], -4.46%.
The corresponding values for `COc1ccc(NC(=S)N2CCCC2C(=O)N2CCCC2)cc1` (configuration not stated) are 41.3% (inactive) and 7.73%.
Turning to `CN(C)C(=O)c1ccccc1C(=O)N(C)C`, the inhibition is -3.26% (inactive) (concentration not given here) and 34.3% under setting [1].
Consider `C[C@@H](NC(=O)C1CCN(Cc2cccc(Cl)c2)CC1)c1ccccc1`, for which the inhibition is, setting by setting: (concentration not given here) 19.5% (inactive); under setting [1], 5.13%.
The corresponding values for `Cc1cccc(C(=O)Nc2ccc(I)cc2C(=O)N2CCCC2)c1` are -0.8% (inactive) and -1.35%.
For `C=CCn1c(SCC(=O)Nc2c(C)cc(I)cc2C)nnc1-c1ccco1` the same measures were 5% (inactive) and -2.52%.
With `COc1cccc(-c2cc(C(F)(F)F)n3ncc(C(=O)OC(C)C)c3n2)c1`, the inhibition was 14.1% (inactive) (concentration not given here) and 15.9% under setting [1].
For the molecule `Cc1cc(Br)c(NC(=O)CSc2ccc(Cl)cc2)cc1C`, the inhibition (concentration not given here) is -1.15% (inactive) and the inhibition under setting [1] worked out at 5.67%.
For `COc1ccc(N(C)NC(=O)Cc2ccccc2)cc1` the same measures were 16.7% (inactive) and 4.27%.
